# Compound activity: PubChem BioAssay, National Center for Advancing Translational Sciences (NCATS)
# In the library only some 21% were active in any assay of this set; here they are far more common.
# Shiga inhibitor – Shiga toxin inhibition; Vero cells, Shiga toxin protein synthesis inhibition reporter; inhibition, % at 38.7 µM; hit rate 9.2% among 290,000; in the data active = inhibition mostly above about 28%, no sharp cut-off; inactive = mostly below about 43%; also: 0% is about no effect
# Pf growth 96h – P. falciparum growth inhibition at 96 hours | P. falciparum luciferase reporter growth, 96 h | Potency, µM (titrated, usually from 28.7 µM), inactives show top-dose activity change, negative = inhibition, most hits filed as inhibitors | hit rate 6.9% among 320,000; also: potency is read from the fitted curve at half-maximal effect; % is scaled to controls: 0 for no effect and ±100 for the full control effect
#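 Delayed-death screen, second-generation endpoint: infected erythrocytes, 2% hematocrit, 0.05% parasitemia final; 96 hours at 37 C, 5% CO2; luciferase detection reagent; luminescence decrease equals reduced growth.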
# Pf growth 48h – inhibits P. falciparum growth in the first generation, 48 h. hit rate 5.9% among 310,000. AID 504832. P. falciparum luciferase growth in erythrocytes, 48 h. Potency, µM (titrated, usually from 28.7 µM), for the others: at the highest dose activity change, negative = inhibition, actives largely listed as inhibitors; also: potency is read from the fitted curve at half-maximal effect; % is scaled to controls: 0 for no effect and ±100 for the full control effect
#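 Erythrocytes infected with P. falciparum carrying an integrated firefly luciferase reporter (2% hematocrit, 0.1% parasitemia final) were exposed to compounds in RPMI 1640 with 0.5% Albumax at 37 C, 5% CO2. Growth inhibition was scored as reduced luminescence.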
# HCV inh – inhibitors of hepatitis C virus infection | hit rate 3.4% among 340,000 | Huh7.5.1 HCVcc-Cre infection, luciferase reporter, 44 h | AID 651820 | Potency, µM (doses to about 41.8 µM), without a hit: top-dose activity change, negative = inhibition, most hits filed as inhibitors; also: potency is read from the fitted curve at half-maximal effect; % is scaled to controls: 0 for no effect and ±100 for the full control effect
#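 Infectious HCV cell culture screen: compound-treated cells (1,000/well, pre-plated 4 h) are infected with HCVcc-Cre at roughly 0.5 moi and grown 44 h. Infection is quantified by luciferase signal after 15 min substrate incubation at room temperature.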
# HCMV inh – inhibitors of human cytomegalovirus; HFF cells, HCMV-luciferase reporter, 72 h; stronger effect = lower value; activity change, negative = inhibition, % at 57.5 µM; hit rate 4.5% among 410,000; in the data active = activity change below about -60%; inconclusive = no clear call, values can overlap the other calls; inactive = above about -39%; also: % is scaled to controls: 0 for no effect and ±100 for the full control effect
#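 Human foreskin fibroblasts infected with luciferase-reporter HCMV at MOI 1 PFU/cell, compounds at two doses. Luciferase measured 72 h post infection; normalized to buffer-only basal and Salinomycin (10uM) controls.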
# Cycloheximide cs – counter-screen hit for Shiga toxin inhibitors, cycloheximide; cell reporter, cycloheximide protein synthesis inhibition counterscreen; max response, %; hit rate 12% among 300,000; in the data active = max response mostly above about 13%, no sharp cut-off; inactive = mostly below about 14%; also: read at 38.3 µM for the half of the compounds with a filed dose; 0% is about no effect
# Numbers without * were called inactive; ? = inconclusive; . = not tested or not shown. Unless noted, calls follow the shape of the dose curve; as a rule, active = well fitted inhibition curve with a large enough effect; inconclusive = small, poorly fitted or top-dose-only effect, or another doubt; inactive = no such curve, though single readings can be large or run the other way.
SMILES,Shiga inhibitor,Pf growth 96h,Pf growth 48h,HCV inh,HCMV inh,Cycloheximide cs
CC(Sc1nnnn1C)C(=O)Nc1ccc(N2CCOCC2)cc1 (stereo unspecified),28,4%,-4%,17%,-13,7
Cc1nn2c(=O)c(NC(=O)c3ccc(F)cc3)cnc2s1,16,7%,21%,3%,8,-2
Cc1ccc(COn2nnc3ccc(S(=O)(=O)N4CCOCC4)cc32)cc1,.,?,-12%,?,0,.
Cc1ccc(OCCSc2ncccn2)c(C)c1,96*,31%,121%,-11%,-37,49*
COc1ccc(NC(=O)Nc2cccc(C)n2)c(OC)c1,39*,?,7%,8%,-16,33*
CCN1C(=O)/C(=C2\C=Cc3ccccc3N2CC)SC1=S,31,?,-4%,?,-10,20
CCC1(CC)Nc2ccccc2C(=O)N1c1ccc(OC)cc1,36*,457%,112%,5%,83,33*
O=C(CSc1ccsc1[N+](=O)[O-])N1CCN(c2ccccn2)CC1,32,?,?,-25%,-68*,22
COCC(=O)Nc1ccc2c(c1)OCC(=O)N2Cc1ccc(C)cc1,22,?,?,2%,45,12*
OC(CNC1Cc2ccccc2C1)c1ccccc1 (stereo unspecified),4,13µM*,12µM*,9%,.,9
Cn1c(=O)c2c(nc(SCC(=O)N3CCc4ccccc4C3)n2C)n(C)c1=O,8,10µM*,0%,-12%,17,7
Cc1cc(C(C)(C)C)c(OC(=O)[C@@H]2OC(c3ccccc3)=C[C@H]2c2ccccc2)c(C(C)(C)C)c1,.,?,5.2µM*,10%,-28,.
COc1ccc(C)cc1NC(=O)CCC(=O)Nc1nnc(C2CCCCC2)s1,-11,-1%,24%,8%,10,1
COc1ccc(N2C(=O)CC(N3CCN(c4nc5ccccc5s4)CC3)C2=O)cc1 (stereo unspecified),-4,4.7µM*,-23%,14%,-28,-1
CNC(=O)CSc1nc2c(c(=O)n(C)c(=O)n2C)n1Cc1ccc(C)cc1,-9,19%,-4%,0.63µM*,63,-1
O=C(Nc1cccc(NC(=O)c2ccco2)n1)c1ccco1,2,-17%,45%,-14%,2,-3
CC(=O)N1CCN(C(=O)c2ccc(C(=O)c3ccccc3)cc2)CC1,-1,30%,17%,8%,-14,1
COc1cc(CN2CCNC(=O)C2CC(=O)N(C)Cc2ncc[nH]2)cc(OC)c1 (stereo unspecified),-19,?,18%,14%,-9,1
CN(C)c1ccc(C2(c3ccc(N(C)C)cc3)OC(=O)c3cc(N)ccc32)cc1,-7,-1%,-7%,6%,14,-4
c1ccc(-c2cnc(C3CCCCC3)o2)cc1,.,.,.,8%,?,.
Cc1cc(C(=O)COC(=O)C2=COCCO2)c(C)n1-c1cccc(F)c1,.,190%,106%,?,-25,.
O=C(N/N=C/c1ccc(Cl)cc1Cl)C(=O)NC1CC1,-4,?,30%,-1%,10,1
C=C(C)CNC(=O)CCc1nnc(C2(c3ccc(Cl)cc3)CCC2)o1,75*,?,-1%,-7%,37,44*
O=C(COC(=O)CNC(=O)C1CCCCC1)Nc1ccc(Cl)cc1F,-13,24%,4%,5%,5,-1
Cc1cc2ncn(/N=C/c3ccc(-c4ccccc4)o3)c2cc1C,-3,4%,16%,-4%,12,7
SMILES,Shiga inhibitor,Pf growth 96h,Pf growth 48h,HCV inh,HCMV inh,Cycloheximide cs
O=C(NCCCn1ccnc1)Nc1ccc(Cl)c(Cl)c1,-21,2.1µM*,12µM*,7%,-106*,-3
C[C@H](CO)N1C[C@H](C)[C@@H](CN(C)C(=O)CCCN(C)C)OCc2cn(nn2)CCCC1=O,.,.,.,.,-22,.
[O-][N+](=Cc1ccccc1)CC1(O)CCCCC1,.,.,.,.,83,.
Cc1sc2nc(C3CCCCC3)nc(SCC(=O)N3CC(=O)Nc4ccccc43)c2c1C,-11,4.7µM*,?,-12%,-1,6
CCOc1ccccc1N(CC(=O)NC1CCCCC1)S(=O)(=O)c1ccc(C)cc1,-6,24%,12µM*,-13%,-77*,2
CCc1nnc(NC(=O)c2ccc(S(=O)(=O)NCC(C)C)cc2)s1,-1,1.7µM*,9%,3%,29,-2
CC(C)CCNC(=O)C12CN(Cc3ccccc3)CC1C(c1ccc([N+](=O)[O-])cc1)=NO2 (stereo unspecified),-3,?,?,-8%,20,4
Cc1ccc(Cn2c(C(=O)O)c(CNCc3ccc(OC(C)C)cc3)c3ccc(C)cc32)cc1,.,.,.,.,-105*,.
CCCn1c(SCC(=O)C(C)(C)C)nc2ccccc21,23,8%,-18%,1%,-67*,2
O=C(COc1ccccc1Cl)Nc1ccc(C(=O)O)cc1NC(=O)COc1ccccc1Cl,16,6.6µM*,1%,14%,-9,9
O=C(CCN1C(=O)/C(=C/c2ccccc2F)SC1=S)N[C@@H](CO)Cc1ccccc1,-3,?,13%,?,?,-2
Cc1sc(NC(=O)/C=C/c2ccco2)c(C(=O)O)c1C,56,189%,?,7%,24,25*
Clc1ccc(-c2c[n+](Cc3ccc(Cl)cc3Cl)c3n2CCCCC3)cc1,1,0.17µM*,1.7µM*,-22%,-102*,-1
COC(=O)[C@H](Cc1ccccc1)NC(=O)C1CCN(C(=O)[C@H](C)NS(=O)(=O)c2ccc(C)cc2)CC1,1,?,?,20%,-26,2
CCOc1ccc(CCNC(=O)CN2C(=O)NC3(CCCCCC3)C2=O)cc1OCC,.,?,13µM*,7%,-14,.
CN(CC(=O)NC1CCCCCC1)S(=O)(=O)c1ccccc1,34*,.,18%,1%,-6,12*
CCN(C(=O)c1c(C)oc2ncnc(N3CCCCC3)c12)c1cc(C)ccc1C,.,.,.,.,3,.
O=C(N/N=C/c1ccc[nH]1)c1ccccc1O,40*,?,81%,-11%,-92*,37*
CN1CCC(N(C)S(=O)(=O)c2ccc(NC(=O)Cc3ccc(F)cc3)cc2)CC1,.,?,-4%,?,11,.
O=C(OCc1nnc(-c2ccccc2)o1)C12CC3CC(CC(Br)(C3)C1)C2,56*,125%,69%,13%,-23,35*
CN1CCCC(OC(=O)c2ccc(C#N)cc2)C1 (stereo unspecified),1,27%,2%,23%,-8,1
CCC(Sc1nc2ccccc2c2nc(-c3ccccc3)nn12)C(=O)Nc1cccc(OC)c1 (stereo unspecified),.,.,.,.,-4,.
CCOc1ccc(NC(=O)c2nccnc2CO)cc1,93*,0%,59%,8%,90,46*
Cc1ccc2nc(N3CCC(C(=O)N4CCN(c5cccc(C)c5C)CC4)CC3)[nH]c2c1,.,.,.,.,0,.
